# Hits are enriched below; roughly 1.3% of the tested compounds scored in any of these assays.
# MEX-5 binding = C. elegans MEX-5 TCR-2 RNA binding activity; Q9XUB2; MEX-5/FITC-TCR2 RNA binding, fluorescence polarization; active compounds read low; activity score (negative = inhibition of binding), % at 10 µM; 0.38% of 300,000 active; AID 1832;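 active = inhibition past about -25% in most replicates, and total fluorescence under double the plate's negative control median, limit read from the data; inconclusive = replicates evenly split on the limit, or fluorescence at least double controls; inactive = too little inhibition in most replicates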;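 also: 0% = DMSO and -100% = 5 µM competing unlabeled TCR2 RNA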
# GLD-1 TGE inh = GLD-1-TGE RNA interaction inhibition (C. elegans); Q17339; purified GLD-1 + fluorescein TGE RNA, fluorescence polarization; inhibition, % at 5.96 µM; 0.44% of 320,000 active; AID 2280;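 active = percent inhibition above a per-plate cutoff, the plate mean of test compounds plus 3 SD, cut at about 30% in these data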;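 also: 0% = DMSO wells with GLD-1 and probe and 100% = wells lacking GLD-1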
# eLon inh = inhibitors of E. coli Lon protease | P0A9M0 | purified E. coli Lon protease, fluorescence polarization | inhibition, % at 7.94 µM | 0.42% of 360,000 active | AID 602123; in the data active = inhibition above about 13%, passing the limit was not always enough;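 also: 0% = enzyme with probe and DMSO and 100% = no enzyme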
# EBV gp42 inh = EBV gp42 inhibition; Q1HVG2; Fluorescence polarization binding assay, mP read-out; inhibition, % (tested at 21.74 µM); 0.42% of 220,000 active; AID 1085; in the data active = inhibition above about 50%
# Target sequence (Q1HVG2 whole entry, looked up): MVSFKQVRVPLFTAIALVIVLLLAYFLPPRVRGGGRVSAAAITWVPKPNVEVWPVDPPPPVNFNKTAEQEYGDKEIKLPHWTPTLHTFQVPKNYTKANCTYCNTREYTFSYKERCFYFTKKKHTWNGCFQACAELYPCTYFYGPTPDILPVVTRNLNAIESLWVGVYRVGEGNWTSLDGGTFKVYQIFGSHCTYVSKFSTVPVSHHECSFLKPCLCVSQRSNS
# Bcl-xL primary = blocks human Bcl-xL binding to Bim BH3 peptide. Q07817. AID 2129. GST-Bcl-xL / FITC-Bim BH3 peptide fluorescence polarization. inhibition, % at 10.9 µM. 0.7% of 320,000 active;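 active = inhibition above the mean of all tested compounds plus 3 SD, cutoff set per campaign, cut at about 30% in these data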;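 also: 0% = DMSO wells and 100% = unlabeled Bim-BH3 peptide competitor; inhibitors lower millipolarization by displacing the labeled peptide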
# Target sequence (Q07817 whole entry, looked up): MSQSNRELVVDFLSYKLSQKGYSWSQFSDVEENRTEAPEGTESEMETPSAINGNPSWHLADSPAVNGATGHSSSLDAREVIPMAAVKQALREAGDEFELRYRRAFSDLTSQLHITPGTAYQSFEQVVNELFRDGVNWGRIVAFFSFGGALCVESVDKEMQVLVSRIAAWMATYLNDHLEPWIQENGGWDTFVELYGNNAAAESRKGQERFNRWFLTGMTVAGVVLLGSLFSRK
# * = called active by the depositor; i = inactive; ? = inconclusive; / = no result shown; + = active, no number.
SMILES,MEX-5 binding,GLD-1 TGE inh,eLon inh,EBV gp42 inh,Bcl-xL primary
O=C(C[n+]1cc(Br)cc2ccccc21)c1ccc(Br)cc1,0,-21,-21,/,58*
Cc1ccc(N2C(=O)CC(NCC3CCCO3)C2=O)cc1 (stereo unspecified),0,0,-14,-11,9
O=C1NC(=O)/C(=C/c2cccc3ccccc23)S1,-1,9,3,/,8
CCC(CC)NC(=O)CCCSc1nc2ccccc2[nH]1,2,-4,3,-10,4
COc1ccc(N)c2c1C(=O)c1ccccc1C2=O,-1,14,4,1,16
Cc1nnc(NC(=O)COc2ccc3c(C)cc(=O)oc3c2)s1,1,0,-1,51*,5
c1ccc2c(SCc3cn4ccccc4n3)nncc2c1,5,3,1,-4,54*
CCCN1C(=O)/C(=C/C=C2\N(CC)c3ccccc3C2(C)C)SC1=S,3,25,-158,127*,-49
CC(C)OC(=O)c1cc2c(ccn2C)n1CC(=O)N(Cc1ccccc1)c1ccc(F)cc1,-1,25,12,20,9
CCOc1ccc(C(=O)Nc2ccc(S(=O)(=O)N3CCN(C)CC3)cc2)cc1,0,-1,1,/,2
O=C(c1ccco1)N1CCN(C(=O)c2ccc(Br)o2)CC1,/,/,-5,/,/
Cc1ccc(C)n1-c1cccc(N)c1,-4,-11,/,-10,36*
S=C(Nc1ccc2nc(-c3ccccn3)c(-c3ccccn3)nc2c1)N1CCCCC1,/,/,14,55*,/
CCc1ccc(/C=C2\Oc3c(ccc(O)c3CN3CCN(C)CC3)C2=O)cc1,/,-2,-54,-35,42*
O=C(Cc1ccc([N+](=O)[O-])cc1)N/N=C/c1ccc([N+](=O)[O-])o1,1,-2,-6,-39,4
Cc1cc(C)c(Nc2cc(S(=O)(=O)O)c(N)c3c2C(=O)c2ccccc2C3=O)c(C)c1,/,11,-1,31,31*
Cc1ccc([N+](=O)[O-])cc1S(=O)(=O)Nc1ccc(O)c(Sc2ncn[nH]2)c1,-40*,-2,-6,/,12
COc1ccc(C2C(C(C)=O)=C(C)N=c3s/c(=C\c4cc(C)n(C)c4C)c(=O)n32)c(OC)c1 (stereo unspecified),-38*,-111,i,92*,-42
Cn1c(SCC(=O)Nc2ccccc2F)nnc1-c1cc2ccccc2o1,1,5,-2,-13,0
CCCCCOc1ccc(/C=c2\sc3nc(=O)c(-c4ccccc4)nn3c2=O)cc1OC,-31*,1,-19,-5,-4
CCOC(=O)Cc1nc2ccccc2n(CC#N)c1=O,-33*,-11,-2,-13,-1
Cc1cc(NS(=O)(=O)c2ccccc2)ccc1NS(=O)(=O)c1ccccc1,/,/,4,/,/
CN(CC(=O)NCc1ccccn1)S(=O)(=O)c1ccc(Br)cc1,-26*,2,-3,0,0
C=CCNC(=O)COC(=O)COc1ccc(Cl)cc1,3,-11,1,-17,-4
CCN(CC)c1ccc2cc(-c3nc4ccccc4[nH]3)c(=O)oc2c1,?,42*,-193,45,81*
SMILES,MEX-5 binding,GLD-1 TGE inh,eLon inh,EBV gp42 inh,Bcl-xL primary
O=C(Nc1cc(C(=O)N2CCN(c3ccccc3O)CC2)ccc1Cl)c1cccs1,-1,10,9,/,3
CCN=c1scc(C)n1/N=C/c1cc(Br)c(O)c(Br)c1,0,5,3,-2,7
O=S(=O)(c1cccc(-c2csc(-c3cccnc3)n2)c1)N1CCOCC1,-27*,3,-3,8,2
CCOC(=O)[C@H]1[C@H]2COc3ccc(C)cc3[C@@H]2N2C(=O)CN(Cc3ccc(Cl)cc3)C(=O)[C@@]12C,/,-1,6,/,5
O=C1/C(=N\S(=O)(=O)c2cccs2)C([n+]2cccc(Cc3ccccc3)c2)=C([O-])c2ccccc21,?,179*,-1,142*,+
Nc1ccc(Br)c2c1C(=O)c1ccccc1C2=O,-2,16,/,17,46*
CCOC(=O)[C@H]1[C@H]2COc3ccccc3[C@@H]2N2C(=O)CN(Cc3ccc(C)cc3)C(=O)[C@@]12C,/,91*,-14,/,/
COc1cccc(CNC(=S)Nc2cc(C)ccc2C)c1,1,9,-8,-7,2
Cc1ccc(/C=C(\C#N)C(=O)Nc2c(C)cccc2C)s1,-46*,-32,-34,-48,-29
O=C(OCC(=O)N1CCN(C(=O)c2ccco2)CC1)c1cc(-c2ccco2)nc2ccccc12,1,12,7,76*,31*
CCCOc1ccc(CN(CCC#N)C(=S)NC(=O)c2ccccc2)cc1,1,-3,4,-3,1
COc1ccc(CC(O)COS(N)(=O)=O)cc1 (stereo unspecified),3,8,5,/,1
C=C(CCC(=O)c1ccccc1)C(=O)c1ccccc1,0,14,1,4,85*
CCOc1ccc(NC(=O)NNC(=O)C(C)Oc2ccccc2OC)cc1 (stereo unspecified),0,6,3,/,2
O=C(OC1C2CCC1C1CN(CCc3ccccc3)CC12)c1ccccc1 (stereo unspecified),4,-7,4,-11,-1
O=C1Cc2ccccc2C(=O)N1Cc1cccc(Cl)c1,3,/,-4,/,/
C/C=C/C=C/[C@H]1Cc2cc(O)cc(O)c2O1,-9,88*,/,54*,60*
COCC(=O)NCCc1ccc(S(N)(=O)=O)cc1,-5,-2,-5,17,-1
CCOc1ccc(Cn2c3ccc(OC)cc3c3nc4ccccc4nc32)cc1,/,5,-4,123*,8
Cc1ccc2c(c1)Sc1c(ccc3ccccc13)N2,-3,-3,21,-6,67*
COc1cc(CN2CCNC(=O)C2CC(=O)N(C)CCN2CCOCC2)cc(OC)c1 (stereo unspecified),1,/,-4,/,/
Cc1[nH]nc2c1C1(CCN(Cc3ccccc3)CC1)C(C#N)=C(N)O2,-2,17,-9,17,40*
CCN1CCN(Cc2c(O)ccc3c2O/C(=C\c2ccccc2)C3=O)CC1,-34*,18,-47,-1,54*
CCC(CC)C(=O)N(C)c1c(C)nc2c(OCC(=O)C(C)(C)C)cccn12,/,/,-7,/,/
O=S(=O)(Nc1cc(Sc2ncn[nH]2)c(O)c2ccccc12)c1ccccc1,/,/,4,-17,/
S=C(Nc1ccc2nc(-c3ccccn3)c(-c3ccccn3)nc2c1)N1CCCCCC1,-17,15,2,7,35*
O=C(c1ccccc1)c1ccc(O)cc1O,?,79*,-10,67*,134*
CCN1CCN(Cc2c(O)ccc3c2O/C(=C\c2ccc(C)cc2)C3=O)CC1,-29*,-1,-62,-19,40*

# Assay outcomes: PubChem BioAssay, several laboratories
